In PubChem BioAssay (EPA / NIEHS) one finds outcome and AC50 data, which are given here for three compounds.

The source made the active and inactive calls. How the source made its calls: active means hit-call score of the fitted dose curve at least 0.9, where 1 is the maximum; inactive means score below 0.9.

Read-out in assay [1]: TIMP metallopeptidase inhibitor 1 (TIMP1), TIMP1 (gene 7076)
Kind of assay: BSK_hDFCGF_TIMP1: BioMAP Diversity Plus: hDFCGF Assay for TIMP metallopeptidase inhibitor 1 (TIMP1) Biomarker Activity (AID 2283062). The note with it: primary human foreskin fibroblasts; actives raise or lower the signal. The method in brief:
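Human foreskin fibroblast primary cultures dosed for 24 h; secreted/surface TIMP-1 quantified by ELISA. Bidirectional curve fitting against DMSO baseline; cytotoxicity tracked in parallel cultures by SRB total-protein staining.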

Read-out in assay [2]: Monokine induced gamma interferon (MIG), CXCL9 (gene 4283)
As to the kind of experiment: BSK_hDFCGF_MIG: BioMAP Diversity Plus: hDFCGF Assay for Monokine induced gamma interferon (MIG) Biomarker Activity (AID 2283063). The note with it: primary human foreskin fibroblasts; actives raise or lower the signal. In outline:
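MIG/CXCL9 measured by ELISA 24 h after dosing primary human skin fibroblasts. Activity fitted in both directions against DMSO controls. Cytotoxicity was checked in parallel cultures by SRB staining read at 560 nm.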

Read-out in assay [3]: Vascular cell adhesion molecule 1 (VCAM1), VCAM1 (gene 7412)
Kind of assay: BSK_hDFCGF_VCAM1: BioMAP Diversity Plus: hDFCGF Assay for Vascular cell adhesion molecule 1 (VCAM1) Biomarker Activity (AID 2283065). The note with it: primary human foreskin fibroblasts; actives raise or lower the signal. The method in brief:
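Human foreskin fibroblast primary cells dosed with chemical, VCAM-1 measured by ELISA at 24 h. Bidirectional curve fitting relative to DMSO as negative control/baseline.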

Read-out in assay [4]: Plasminogen activator inhibitor-1 (PAI1), SERPINE1 (gene 5054)
As to the kind of experiment: BSK_hDFCGF_PAI1: BioMAP Diversity Plus: hDFCGF Assay for Plasminogen activator inhibitor-1 (PAI1) Biomarker Activity (AID 2283066). The note with it: primary human foreskin fibroblasts; actives raise or lower the signal. The method in brief:
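Human foreskin fibroblast primary cells, 24 h chemical exposure; PAI-1 measured by ELISA. Bidirectional fitting relative to DMSO; parallel cultures stained with SRB for total protein to flag overt cytotoxicity.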

Read-out in assay [5]: Intercellular Adhesion Molecule 1 (ICAM1), ICAM1 (gene 3383)
As to the kind of experiment: BSK_KF3CT_ICAM1: BioMAP Diversity Plus: KF3CT Assay for Intercellular Adhesion Molecule 1 (ICAM1) Biomarker Activity (AID 2283067). The conditions noted are these: primary human keratinocytes with fibroblasts; actives raise or lower the signal. In outline: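 Human keratinocyte–foreskin fibroblast co-culture was treated for 24 h. Cell-surface ICAM-1 was quantified by ELISA, fitted bidirectionally relative to DMSO. Cytotoxicity was checked in parallel cultures by SRB total-protein staining.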

Read-out in assay [6]: Interferon-gamma inducible Protein 10 (IP10), CXCL10 (gene 3627)
Kind of assay: BSK_KF3CT_IP10: BioMAP Diversity Plus: KF3CT Assay for Interferon-gamma inducible Protein 10 (IP10) Biomarker Activity (AID 2283068). The note with it: primary human keratinocytes with fibroblasts; actives raise or lower the signal. In outline:
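Human keratinocyte plus foreskin fibroblast primary co-culture exposed to test chemical for 24 h; IP-10 measured by ELISA. Concentration-response fitted bidirectionally against DMSO control as baseline.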

Assay [7] in a line: BSK_KF3CT_SRB: Viability Assessment in the BioMAP Diversity Plus: KF3CT Assay (AID 2283069).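 Further: total protein by sulforhodamine B staining as a cytotoxicity measure; fitted for both signal gain and loss against DMSO baseline.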 The note with it: primary human keratinocytes with fibroblasts. The method in brief:
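Keratinocytes co-cultured with foreskin fibroblasts (human primary); chemical added, 24 h; fix 10% TCA, stain 0.1% SRB, A560. Bidirectional fit vs DMSO.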

Read-out in assay [8]: Interleukin-1 alpha (IL1a), IL1A (gene 3552)
Kind of assay: BSK_KF3CT_IL1a: BioMAP Diversity Plus: KF3CT Assay for Interleukin-1 alpha (IL1a) Biomarker Activity (AID 2283070). The conditions noted are these: primary human keratinocytes with fibroblasts; actives raise or lower the signal. The method in brief:
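Chemicals were dosed onto co-cultured human keratinocytes and foreskin fibroblasts, IL-1a was quantified by ELISA at 24 h, and activity was fitted in both directions relative to DMSO controls.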

Read-out in assay [9]: TIMP metallopeptidase inhibitor 2 (TIMP2), TIMP2 (gene 7077)
Kind of assay: BSK_KF3CT_TIMP2: BioMAP Diversity Plus: KF3CT Assay for TIMP metallopeptidase inhibitor 2 (TIMP2) Biomarker Activity (AID 2283071). The conditions noted are these: primary human keratinocytes with fibroblasts; actives raise or lower the signal. The method in brief:
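Co-culture of human primary keratinocytes and foreskin fibroblasts, measured 24 h after chemical dosing. TIMP-2 quantified by ELISA and fitted in both directions relative to DMSO. Cytotoxicity checked in parallel cultures by SRB total-protein staining.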

Read-out in assay [10]: Transforming growth factor beta 1 (TGFb1), TGFB1 (gene 7040)
As to the kind of experiment: BSK_KF3CT_TGFb1: BioMAP Diversity Plus: KF3CT Assay for Transforming growth factor beta 1 (TGFb1) Biomarker Activity (AID 2283072). The conditions noted are these: primary human keratinocytes with fibroblasts; actives raise or lower the signal. The method in brief:
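Human keratinocyte/foreskin fibroblast co-culture; TGF-b1 measured by ELISA 24 h after dosing, fitted bidirectionally versus DMSO. Cytotoxicity checked in parallel cultures by total protein (SRB staining, 560 nm).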

Read-out in assay [11]: C-C motif chemokine 2 (Homo sapiens) (UniProt P13500)
As to the kind of experiment: BSK_KF3CT_MCP1: BioMAP Diversity Plus: KF3CT Assay for Monocyte Chemoattractant Protein 1 (MCP1/CCL2) Biomarker Activity (AID 2283073). The conditions noted are these: primary human keratinocytes with fibroblasts; actives raise or lower the signal. In outline:
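Human keratinocyte–foreskin fibroblast co-culture; MCP-1 measured by ELISA 24 h after dosing. Bidirectional fit vs DMSO; cytotoxicity tracked by SRB total protein in parallel cultures.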

Read-out in assay [12]: Matrix Metallopeptidase 9 (MMP9), MMP9 (gene 4318)
As to the kind of experiment: BSK_KF3CT_MMP9: BioMAP Diversity Plus: KF3CT Assay for Matrix Metallopeptidase 9 (MMP9) Biomarker Activity (AID 2283074). The note with it: primary human keratinocytes with fibroblasts; actives raise or lower the signal. In outline: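 Human keratinocyte/foreskin fibroblast co-culture; compound added; 24 h; MMP-9 by ELISA; bidirectional fit vs DMSO baseline.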

Read-out in assay [13]: urokinase plasminogen activator (uPA), PLAU (gene 5328)
Kind of assay: BSK_KF3CT_uPA: BioMAP Diversity Plus: KF3CT Assay for urokinase plasminogen activator (uPA) Biomarker Activity (AID 2283075). The conditions noted are these: primary human keratinocytes with fibroblasts; actives raise or lower the signal. The method in brief: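 ELISA readout of uPA, analyzed for signal gain or loss relative to DMSO, from a human primary keratinocyte–foreskin fibroblast co-culture measured 24 h after chemical treatment.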

Read-out in the next assay: CD40, CD40 (gene 958)
Kind of assay: BSK_LPS_CD40: BioMAP Diversity Plus: LPS Assay for CD40 Biomarker Activity (AID 2283076). The conditions noted are these: primary human HUVEC with PBMC; actives raise or lower the signal. In outline:
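HUVEC plus PBMC co-culture stimulated with LPS; CD40 quantified by ELISA 24 h after compound dosing. Fitting was bidirectional relative to DMSO. SRB staining of parallel cultures flagged overt cytotoxicity.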

Read-out in assay [14]: E-selectin (Homo sapiens) (UniProt P16581)
As to the kind of experiment: BSK_LPS_Eselectin: BioMAP Diversity Plus: LPS Assay for Eselectin Biomarker Activity (AID 2283077). The conditions noted are these: primary human HUVEC with PBMC; actives raise or lower the signal. In outline: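 Human umbilical vein endothelial cells co-cultured with PBMC under LPS stimulation; cell-surface E-selectin measured by ELISA 24 h after dosing. Change in either direction versus DMSO, with SRB total-protein staining in parallel cultures for cytotoxicity.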

Read-out in assay [15]: Interleukin-8 (IL8), CXCL8 (gene 3576)
Kind of assay: BSK_LPS_IL8: BioMAP Diversity Plus: LPS Assay for Interleukin-8 (IL8) Biomarker Activity (AID 2283078). The conditions noted are these: primary human HUVEC with PBMC; actives raise or lower the signal. The method in brief: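 Human umbilical vein endothelial cells co-cultured with PBMC, LPS-stimulated, exposed to compound for 24 h. IL-8 quantified by ELISA; fitted in both directions against DMSO, with SRB total-protein staining of parallel cultures for cytotoxicity.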

Assay [16] is described as follows: BSK_LPS_SRB: Viability Assessment in the BioMAP Diversity Plus: LPS Assay (AID 2283079).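 Further: total protein by sulforhodamine B absorbance as a cytotoxicity measure; measured one day after compound addition; fitted in both directions against DMSO so loss or gain of signal counts.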 The note with it: primary human HUVEC with PBMC. In outline: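 Co-culture of human umbilical vein endothelial cells and PBMC, read 24 h after dosing. Total protein by 0.1% SRB staining after 10% TCA fixation, absorbance at 560 nm; bidirectional fit against DMSO.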
Read-out in assay [17]: Interleukin-1 alpha (IL1a), IL1A (gene 3552)
As to the kind of experiment: BSK_LPS_IL1a: BioMAP Diversity Plus: LPS Assay for Interleukin-1 alpha (IL1a) Biomarker Activity (AID 2283080). The conditions noted are these: primary human HUVEC with PBMC; actives raise or lower the signal. The method in brief: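 Human umbilical vein endothelial cells co-cultured with PBMC and stimulated with LPS; IL-1a measured by ELISA 24 h after dosing. Bidirectional fitting against DMSO; cytotoxicity checked by SRB staining in parallel cultures.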

Read-out in assay [18]: Monocyte Chemoattractant Protein-1 (MCP1), CCL2 (gene 6347)
Kind of assay: BSK_LPS_MCP1: BioMAP Diversity Plus: LPS Assay for Monocyte Chemoattractant Protein-1 (MCP1) Biomarker Activity (AID 2283081). The note with it: primary human HUVEC with PBMC; actives raise or lower the signal. In outline:
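Human umbilical vein endothelial cells co-cultured with PBMC, LPS-stimulated; secreted MCP-1 measured by ELISA 24 h after compound addition. Bidirectional curve fitting against DMSO baseline; SRB total-protein staining in parallel cultures for cytotoxicity.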

Read-out in assay [19]: Matrix Metallopeptidase 1 (MMP1), MMP1 (gene 4312)
As to the kind of experiment: BSK_hDFCGF_MMP1: BioMAP Diversity Plus: hDFCGF Assay for Matrix Metallopeptidase 1 (MMP1) Biomarker Activity (AID 2283064). The note with it: primary human foreskin fibroblasts; actives raise or lower the signal. In outline:
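hDFCGF primary fibroblasts (human foreskin); chemical added; 24 h; MMP1 by ELISA; bidirectional fit vs DMSO.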

E-selectin (Homo sapiens), sequence (P16581 whole entry, looked up): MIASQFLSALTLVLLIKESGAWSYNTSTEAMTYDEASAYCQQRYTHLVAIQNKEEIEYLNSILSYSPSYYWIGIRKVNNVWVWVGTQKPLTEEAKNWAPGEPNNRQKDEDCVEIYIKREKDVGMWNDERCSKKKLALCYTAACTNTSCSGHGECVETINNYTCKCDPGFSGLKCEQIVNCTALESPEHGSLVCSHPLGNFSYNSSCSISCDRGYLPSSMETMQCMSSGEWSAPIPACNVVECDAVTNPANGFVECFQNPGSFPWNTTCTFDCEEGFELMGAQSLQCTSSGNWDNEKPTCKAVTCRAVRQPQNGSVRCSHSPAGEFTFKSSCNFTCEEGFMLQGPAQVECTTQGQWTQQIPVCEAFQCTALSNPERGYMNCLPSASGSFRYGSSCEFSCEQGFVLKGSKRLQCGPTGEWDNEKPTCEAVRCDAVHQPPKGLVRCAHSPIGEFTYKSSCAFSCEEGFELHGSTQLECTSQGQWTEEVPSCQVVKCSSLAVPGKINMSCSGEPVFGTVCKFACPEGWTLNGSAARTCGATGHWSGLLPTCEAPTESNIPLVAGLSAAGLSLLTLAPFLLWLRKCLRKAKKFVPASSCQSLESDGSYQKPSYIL

Regarding `C=CCc1ccc2c(c1)OCO2`, the result in assay [1], in [2], in assay [3], in assay [4], in assay [5] and in assay [6] was inactive. Moreover, the outcome in [7], in [8], in [9], in [10], in assay [11] and in [12] was inactive. The outcome is “inactive” in assay [13]; “inactive” with CD40, CD40 (gene 958); “inactive” in assay [14]; “inactive” in [15]; “inactive” in assay [16]; “inactive” in assay [17]. Moreover, the outcome in assay [18] was inactive.
`CN(C)[C@@H]1C(=O)C(C(N)=O)=C(O)[C@@]2(O)C(=O)C3=C(O)c4c(O)cccc4[C@@](C)(O)[C@H]3C[C@@H]12`: the outcome in assay [1], in [2], in assay [19], in assay [4], in assay [5] and in [6] was inactive. Also, the result in assay [7], in assay [8], in [9], in assay [10], in assay [11] and in assay [12] was inactive. The outcome in assay [13] is “inactive”; with CD40, CD40 (gene 958), “inactive”; in assay [14] it was “inactive”; in assay [15], “inactive”; in assay [16], “inactive”; in assay [17], “inactive”. Further, the result in assay [18] was inactive.
Regarding `CCCCCOC(=O)c1ccccc1C(=O)OCCCCC`, the outcome in assay [1], in assay [2], in assay [19], in assay [5], in [6] and in assay [7] was inactive. Further, the result in assay [8], in assay [9], in assay [10], in [11], in [12] and in assay [13] was inactive. Besides, the outcome in assay [17] and in assay [18] was inactive. Also, the AC50 with CD40, CD40 (gene 958) is 20 µM (active); in assay [14] it was 31.7 µM (active); in assay [15], 20 µM (active).
